Measurements from PubChem BioAssay AID738 (SRMLSC, 2007).
The whole screen tested about 98,000 compounds, of which about 4,900 (5%) were called active. This excerpt belongs to a sample that is enriched for actives. Values without a mark were called inactive. No stated cut-off is given here; in the data, active means inhibition above about 30%; inactive means the rest.

Assay: yeast control strain growth suppression – counter-screen for post-Golgi transport modulator project, primary screen (AID 738)
Details: efflux-deficient yeast background strain, growth absorbance A615, 16 h; at 10 µM; active compounds read high

Row | Compound | inhibition
1 | Cn1c(=O)n(C)c2cc(C(=O)Nc3ccc4c(c3)OCO4)ccc21 | 1.14%
2 | Cc1c(NC(=O)CCCOc2ccccc2)cccc1[N+](=O)[O-] | 2.57%
3 | Cc1ccc(-c2nc3c(cnn3-c3ccccc3)c(=O)o2)cc1 | 15.6%
4 | Cc1cc(OC(=O)c2ccc(Cl)cc2)cc(=O)n1C | -4.12%
5 | Cc1ccc(SCC(=O)NC(=O)NCc2ccco2)c(C)c1 | 2.9%
6 | Cc1c(NC(=O)c2cc(-c3ccc(Cl)s3)nc3ccccc23)c(=O)n(-c2ccccc2)n1C | 44.6% (active)
7 | CCCC(C(=O)NCc1ccco1)N(C(=O)CNS(=O)(=O)c1ccccc1)C1CCCC1 (centres undefined) | -6.03%
8 | O=C(NC1CC1)c1ccc2c(c1)NC(=O)c1ccccc1S2 | -5.47%
9 | O=C(Nc1ccccc1)OCc1cn(-c2ccc(Cl)cc2)nn1 | 17.4%
10 | CC(=O)Nc1cc2ccc(OC(C)=O)cc2oc1=O | -1.59%
11 | CCOC(=O)N1CCN(C(c2cccnc2)c2ccc3cccnc3c2O)CC1 (centres undefined) | 1.65%
12 | O=C(Cn1cncn1)N/N=C/c1c2ccccc2cc2ccccc12 | -2.2%
13 | C=CCN(CC=C)C(=O)CN1C(=O)c2ccccc2C1=O | 3.29%
14 | Clc1ccc(-c2cc(COc3ccccc3)no2)cc1Cl | 5.93%
15 | Cc1ccc(-c2nc3ccccc3[nH]2)cc1NC(=O)c1sc2ccccc2c1Cl | 12.1%
16 | c1ccc(Nc2nc(-c3ccncc3)cs2)nc1 | 4.87%
17 | COc1cccc(-c2nc(S(=O)(=O)c3ccccc3)c(N3CCOCC3)o2)c1 | 15.6%
18 | COc1ccc(N2CCN(Cc3ccc(Br)s3)CC2)cc1 | 1.68%
19 | O=C(Nc1ccc2sc3ccccc3c(=O)c2c1)c1ccccc1Cl | -1.51%
20 | NC(=O)COc1ccc(/C=N/NC(=O)C2CCCN2S(=O)(=O)c2ccc(Cl)cc2)cc1 (centres undefined) | 18.9%

Row | Compound | inhibition
21 | CCn1c(=O)c(=O)n(CC)c2cc(S(=O)(=O)N3CCc4ccccc43)ccc21 | 12.6%
22 | O=C(CSc1nnc(-c2cccs2)n1-c1ccccc1)N1CCN(C(=O)c2ccco2)CC1 | 37.9% (active)
23 | Cc1ccc(CNC(=O)C2CC(=O)N(C3CCCCCCC3)C2)cc1 (centres undefined) | 11.5%
24 | C=CCn1c(SCCOc2ccc(OC)cc2)nnc1C(NC(=O)c1ccc(OC)cc1)C(C)C (centres undefined) | 10.1%
25 | Cc1ccc(-c2n[nH]c(=S)n2/N=C/c2cc3c(cc2[N+](=O)[O-])OCO3)cc1 | -11.7%
26 | CCC(C)Sc1nnc(-c2c[nH]c3ccccc23)n1CCOC (centres undefined) | 0.59%
27 | CC(=O)c1cnc(SCCN2C(=O)c3ccccc3C2=O)nc1C | -2.62%
28 | O=C1CC(NNc2ccccc2)C(=O)N1c1cccc(Cl)c1 (centres undefined) | -2.74%
29 | O=C(N/N=C/c1ccc(O)c(O)c1)C1c2ccccc2Oc2ccccc21 | 2.52%
30 | O=C(NCCc1ccccc1)c1ccc(NC2=NC3CS(=O)(=O)CC3S2)cc1 (centres undefined) | -1.06%
31 | COc1ccc(N(CC(=O)N/N=C/c2cccc3c2OCCO3)S(=O)(=O)c2ccc(NC(C)=O)cc2)cc1 | 0.15%
32 | CCOc1cc(C2C(C(=O)OC)=CN(C3CCCC3)C=C2C(=O)OC)cc(Br)c1O | 38.7% (active)
33 | CCOC(=O)N1CCN(C(=O)Cc2ccc(-n3c(=S)[nH]c4ccccc4c3=O)cc2)CC1 | -2.12%
34 | CCC(=O)c1c[nH]c(C(=O)NCC2CCCO2)c1 (centres undefined) | -1.27%
35 | Cc1nnc(SCC(=O)N2CCc3ccccc3C2)s1 | 1.25%
36 | CCC(=O)c1ccc(OCC(O)CN2CC(C)OC(C)C2)cc1 (centres undefined) | 30.9% (active)
37 | O=C(Nc1cc(-c2nn(CC(=O)N3CCCCC3)c(=O)c3ccccc23)ccc1N1CCOCC1)c1ccc(Cl)cc1 | 0.85%
38 | COc1cccc(NC(=O)c2nn(C34CC5CC(CC(C5)C3)C4)cc2[N+](=O)[O-])c1 | 26.5%
39 | COC(=O)c1cc(C(=O)OC)cc(N2C(=O)CC(N3CCN(c4ccccc4)CC3)C2=O)c1 (centres undefined) | -1.95%
40 | Cc1c(C(=O)OC(C)C)sc(NC(=O)c2cccnc2)c1C#N | 11.5%

Row | Compound | inhibition
41 | O=C(Nc1ccc2ccccc2c1)Nc1ccc2snnc2c1 | 67.9% (active)
42 | COc1ccc(C(c2nnnn2Cc2cccs2)N2CCN(c3ccccc3)CC2)cc1OC (centres undefined) | 11.7%
43 | COc1ccc(-c2cc(C(F)(F)F)nc(S(C)(=O)=O)n2)cc1OC | 87.3% (active)
44 | COc1ccc2c(c1)OC(O)(C(F)(F)C(F)F)CC2=O (centres undefined) | 34.1% (active)
45 | CC(=O)Nc1cc(C(=O)O)ccc1S(=O)(=O)c1ccc(Cl)cc1 | 8.39%
46 | O=C(NC(Nc1nc2ccc([N+](=O)[O-])cc2s1)(C(F)(F)F)C(F)(F)F)c1ccccc1 | 89.5% (active)
47 | COc1c(C)cccc1C(=O)Nc1cc(Cl)ccc1N1CCOCC1 | 87.2% (active)
48 | CCOC(=O)C1(S(=O)(=O)c2ccccc2)CCN(Cc2ccccc2)CC1 | 4.95%
49 | CNC(=O)c1csc(-c2ccccc2)n1 | -5.25%
50 | O=C(CN1C(=O)NC(Cc2ccccc2)(Cc2ccccc2)C1=O)NCC1CCCCC1 | 16.1%
51 | O=C1CC(c2ccccc2)C(=O)N1c1cccc(O)c1 (centres undefined) | 47.5% (active)
52 | N/C(=N\OC(=O)c1cc(-c2ccccc2)nc2ccccc12)c1ccncc1 | 13.9%
53 | O=C(CSc1nc2ncccc2[nH]1)Nc1ccc2c(c1)OCCO2 | 0.61%
54 | Cc1cc(C)nc(NC(=O)Nc2ccccc2C(F)(F)F)n1 | 34.3% (active)
55 | CCOC(=O)c1cccc(NC(=O)CN(c2ccc(C)cc2)S(=O)(=O)c2c(C)noc2C)c1 | 26.9%
56 | COc1ccc(-c2csc(N3CCN(Cc4ccc5c(c4)OCO5)CC3)n2)cc1 | -2.01%
57 | COc1cc(-c2nn3c(-c4cccc(C)c4)nnc3s2)cc(OC)c1OC | 26.7%
58 | CCCCOC(=O)c1ccc(N2C(=O)CC(N3CCN(C/C=C/c4ccccc4)CC3)C2=O)cc1 (centres undefined) | 30.1% (active)
59 | O=C(c1ccccn1)c1ncc(C(F)(F)F)cc1Cl | 5.57%
